The values that follow come from the OligoGym collection.
Also: reference of the scale not given here.

One assay deals with TMCO6. Description: pooled miR-30 sensor sort-seq; sequence = guide strand. The following applies: shRNA.
For TTTCTCAGCAGCCTCTTGCTGA, the sensor-assay potency score (higher = more potent) was -0.697. For the sequence TTGTAGCATGTGCTGAGGGAGA, the sensor-assay potency score (higher = more potent) was -1.18. The same measure, in the same setting: as for AACATTGCACAGAACTGTGAGC, the figure is -0.57; as for AACACGCTCATCTCTGAGCTGC, -0.789.

Consider ATACACACGATCCTGGAGCTGG, for which the sensor-assay potency score (higher = more potent) was -0.0753.

In the next assay the target is TMED3. Described as above. Conditions: shRNA.
Sequence TATTAAGGTCTTCCGCTCGGGC showed a sensor-assay potency score (higher = more potent) of -0.618. Still for that read-out and setting: the value for TACATAGCAGTCAACATCGTAG was -0.235; that for TACTGCTTCTTCGTTTCTCTGT was -0.244; that for TAGTTGTAAATGTCTTTTCAGC was -1.07. On the same count and under the same terms, the value for ATCGTCTCGCCAACAGACCAGT was -1.25; that for TACCACAGCAGCATCGTTCTGC was 0.426. TTGAAAGTCAAAGTAGACGGTC: the sensor-assay potency score (higher = more potent) is -0.0324.

Sequence ATAGCAGTCAACATCGTAGTGG gave a sensor-assay potency score (higher = more potent) of -0.497. Sequence TTCAACAGTAGCACCTGACTGA yielded a sensor-assay potency score (higher = more potent) of 0.248. On the same count and under the same terms, the value for TAGCAGTCAACATCGTAGTGGC was -0.101; that for TTCGTTTCTCTGTAGATGGTGT was 0.459; that for TTGTCCGGCAGCTCGAAGGTGA was -0.973.
